The values that follow come from PubChem BioAssay.

The nature of test [1]: inhibitors of TNFa-induced NFkB p65 translocation, primary screen, imaging, HUVEC, MLSMR starter and 10KST1 sets (AID 438;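 active means inhibition above 20% together with a positive visual image hit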;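 further: compound added about 3h40 before a 20 min TNFalpha stimulation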;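 on inhibition: signal is the nuclear over cytoplasmic p65 intensity ratio per well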). Conditions: HUVEC TNFa-induced p65 nuclear translocation; cell count: measured here: nuclei count (cytotoxicity indicator), at 2.08 µM; inhibition: at 2 µM, stronger effect = higher value, 0% TNFa-plus-vehicle, 100% no-TNFa wells.
Test [2] is described as follows: inhibitors of mutant huntingtin aggregation, primary screen, imaging, exon1htt(103Q)mCFP cells, high-content imaging (AID 483;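 active means visual image review flags a hit and inhibition of aggregation exceeds 20%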;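 further: compound exposure lasted 3 days before fixation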;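 on nuclei count: percent of the per-plate median nuclei count of sample wells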). Conditions: exon1htt(103Q)mCFP cell line, aggregate imaging, at 2 µM; inhibition of aggregation: stronger effect = higher value; nuclei count: measured here: cell count, toxicity.
The nature of test [3]: inhibitors of E-selectin induction by TNFa, primary screen, imaging, HUVEC, immunofluorescence, MLSMR starter and 10KST1 sets (AID 487;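 active means visually confirmed hit in the image check and inhibition above 20%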;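 on inhibition: signal is fraction of cell area covered by stained E-selectin grains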;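 on nuclei count: 100% = median nuclei count of all wells on the same plate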). The conditions noted are these: HUVEC TNFalpha-induced E-selectin immunofluorescence imaging, at 2 µM; inhibition: stronger effect = higher value; nuclei count: measured here: cell number, toxicity.
The nature of test [4]: DUSP6 inhibitors restoring Erk phosphorylation by chemical complementation, primary imaging in DUSP6-transfected HeLa (AID 609;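 active means compounds giving at least 50% inhibition in the cell-based MKP-3 phosphatase rescue imaging test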;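 on inhibition: phospho-Erk level distribution per well compared with pooled transfected vehicle control wells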). Conditions: HeLa MKP-3 transfected, phospho-Erk imaging KS statistic, at 10 µM, cells stimulated with TPA for 15 min.
Test [5] concerns the target Dual specificity protein phosphatase 6 (Homo sapiens) (UniProt Q16828). Described as above. Conditions: HeLa MKP-3 transfected, phospho-Erk imaging KS statistic; at 10 µM; stronger effect = higher value; cells stimulated with TPA for 15 min.
The target of test [6] is Voltage-gated potassium channel subunit beta-2 (Rattus norvegicus) (UniProt P62483). In words: KvBeta enzyme negative modulators, primary screen, biochemical, NADPH fluorescence (AID 622;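 active means fluorescence slope higher than the sample average by over 3 SD, cut at about -0.22 in these data, passing the limit was not always enough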;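 further: slope of raw intensity against log time taken from 70 to 1610 s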). The conditions noted are these: recombinant KvBeta, 4-cyanobenzaldehyde reduction, at 10 µM, stronger effect = higher value.
Voltage-gated potassium channel subunit beta-2 (Rattus norvegicus), sequence (P62483 whole entry, looked up): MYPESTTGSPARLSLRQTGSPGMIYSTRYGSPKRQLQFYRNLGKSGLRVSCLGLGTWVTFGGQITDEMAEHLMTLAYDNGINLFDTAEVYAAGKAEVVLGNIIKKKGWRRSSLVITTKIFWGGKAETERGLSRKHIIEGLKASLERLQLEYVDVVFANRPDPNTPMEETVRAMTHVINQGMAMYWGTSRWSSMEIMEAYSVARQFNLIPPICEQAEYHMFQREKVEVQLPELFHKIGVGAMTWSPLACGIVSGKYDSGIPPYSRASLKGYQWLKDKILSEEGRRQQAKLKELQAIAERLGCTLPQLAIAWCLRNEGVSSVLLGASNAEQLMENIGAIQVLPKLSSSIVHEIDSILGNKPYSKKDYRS
For test [7] the target is unchanged. In words: KvBeta positive modulators, primary screen, biochemical, NADPH fluorescence (AID 623;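 active means NADPH fluorescence slope more negative than the mean of all samples by about 3 SD, 99.7% confidence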;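 further: fluorescence intensity change per second fitted from 20 to 320 s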). The conditions noted are these: Recombinant KvBeta, NADPH fluorescence decrease slope, 10 min; at 10 µM; stronger effect = lower value.
Test [8] has as its target Alpha-2C adrenergic receptor (Homo sapiens) (UniProt P18825). In words: modulators of alpha2C/GIRK thallium flux, primary screen, cell-based, HEK293 alpha2C/GIRK1/2 (AID 624;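 active means fluorescence slope after compound addition differing from the mean of all screened samples at 99.7% confidence, in either direction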;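 further: slope of fluorescence ratio to pre-addition baseline per second over 15 to 24 s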). The conditions noted are these: thallium flux BTC fluorescence, at 10 µM, actives lie on both sides.
Test [9] can be described thus: inhibitors of larval lipid processing in zebrafish, primary screen, whole organism, PED6 fluorescence, gall bladder and intestine (AID 686;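 active means a full or partial loss of lipid-probe fluorescence in the fish gall bladder, intestine or both, judged by eye; inactive means no fluorescence loss, or compound toxic to the fish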;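 further: larvae 5 to 7 days old with five fish per well; signal comes from phospholipase A2 cleavage of quenched PED6 carried via bile; overnight exposure to compound and PED6 before scoring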). The conditions noted are these: Zebrafish larvae PED6 lipid processing, fluorescence scoring; screened at 20 µM (by protocol).
Test [10] in a line: inhibitors of Chlamydomonas gravitaxis, primary screen, whole organism, Chlamydomonas reinhardtii, WT vs cilia-less mutant, absorbance, 96-well (AID 463189).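 Further: 0% = wild type cc124 cells in DMSO and 100% = ciliumless bld1 mutant cells.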 The conditions noted are these: OD600 absorbance, 2 days, at 10 µM, stronger effect = higher value.
A short description of test [11]: inhibitors of Sendai virus-induced IRF3 signaling, primary screen, TLR/RLR signaling modifier project, cell-based, Sendai virus stimulus, luciferase, 10K MLSCN set (AID 602276;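 active means inhibition at or above 50% at 10 µM; inactive means inhibition below 50%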;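 further: firefly luciferase from ISG56 promoter only with Renilla not read in this screen; 0% = Sendai virus plus DMSO and 100% = medium plus DMSO without virus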). The conditions noted are these: HEK293 RL24 IRF3 luciferase reporter, at 10 µM, stronger effect = higher value. Background: A reporter such as luciferase makes a cellular process visible.
A short description of test [12]: inhibitors of poly I:C-induced TLR3 signaling, primary screen, cell-based, poly I:C stimulus, luciferase, 10K MLSCN set (AID 602277;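 active means inhibition of the reporter signal at or above 50%; inactive means inhibition below 50%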). The conditions noted are these: HEK293-TLR3 RL24 IRF3 luciferase reporter, at 10 µM, stronger effect = higher value.
Test [13] addresses Muscarinic acetylcholine receptor M4 (Homo sapiens) (UniProt P08173). In words: compounds altering M4/GIRK thallium flux, either direction, primary screen, M4 allosteric agonist project, cell-based, HEK293 M4/GIRK, BTC-AM (AID 625;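 active means fluorescence slope after compound addition differing from the mean of all tested samples at 99.7% confidence, mostly higher but some lower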;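 further: thallium influx through GIRK channels coupled to M4 in HEK293 cells with BTC-AM dye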). The conditions noted are these: at 10 µM, actives lie on both sides.
Where [14] appears, read: measured here: cell density z-score.
[15] abbreviates: measured here: nuclear c-Myc green intensity z-score.
[16] abbreviates: measured here: nuclear pErk red intensity z-score, stronger effect = higher value.

Molecules are shown by their SMILES. Values joined by “and” are separate entries in the source; they are usually repeats but may differ in a detail not shown here. Equal values may be shown once. The source holds several records for some structures; these can differ, active in one and inactive in another. Active and inactive are the calls of the source.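 How the source made its calls, unless noted: active means inhibition at or above 50% relative to wild type and mutant plate controls; inactive means inhibition below 50%.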

Dual specificity protein phosphatase 6 (Homo sapiens), sequence (Q16828 whole entry, looked up): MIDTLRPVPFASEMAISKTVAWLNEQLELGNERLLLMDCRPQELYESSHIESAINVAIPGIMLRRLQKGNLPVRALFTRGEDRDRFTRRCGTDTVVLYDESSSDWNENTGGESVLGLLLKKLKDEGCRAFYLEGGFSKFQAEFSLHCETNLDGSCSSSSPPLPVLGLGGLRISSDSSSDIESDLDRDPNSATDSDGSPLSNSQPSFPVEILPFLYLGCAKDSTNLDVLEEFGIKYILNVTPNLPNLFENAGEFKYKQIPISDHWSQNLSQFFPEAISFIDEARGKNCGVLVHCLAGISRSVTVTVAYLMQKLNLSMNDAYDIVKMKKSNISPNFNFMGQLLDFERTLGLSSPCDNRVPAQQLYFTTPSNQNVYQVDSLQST
Alpha-2C adrenergic receptor (Homo sapiens), sequence (P18825 whole entry, looked up): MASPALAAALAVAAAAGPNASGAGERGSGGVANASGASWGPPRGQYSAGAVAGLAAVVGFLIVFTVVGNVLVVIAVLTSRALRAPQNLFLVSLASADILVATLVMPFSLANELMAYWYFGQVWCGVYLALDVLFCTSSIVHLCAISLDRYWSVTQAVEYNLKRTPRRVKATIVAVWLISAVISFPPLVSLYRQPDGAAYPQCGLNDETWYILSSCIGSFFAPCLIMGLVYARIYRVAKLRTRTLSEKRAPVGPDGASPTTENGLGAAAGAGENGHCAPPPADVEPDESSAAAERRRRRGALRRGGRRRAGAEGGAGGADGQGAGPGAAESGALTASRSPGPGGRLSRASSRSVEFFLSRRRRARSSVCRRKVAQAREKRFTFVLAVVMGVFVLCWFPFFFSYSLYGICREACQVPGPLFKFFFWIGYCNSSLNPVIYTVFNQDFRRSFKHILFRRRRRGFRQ
Muscarinic acetylcholine receptor M4 (Homo sapiens), sequence (P08173 whole entry, looked up): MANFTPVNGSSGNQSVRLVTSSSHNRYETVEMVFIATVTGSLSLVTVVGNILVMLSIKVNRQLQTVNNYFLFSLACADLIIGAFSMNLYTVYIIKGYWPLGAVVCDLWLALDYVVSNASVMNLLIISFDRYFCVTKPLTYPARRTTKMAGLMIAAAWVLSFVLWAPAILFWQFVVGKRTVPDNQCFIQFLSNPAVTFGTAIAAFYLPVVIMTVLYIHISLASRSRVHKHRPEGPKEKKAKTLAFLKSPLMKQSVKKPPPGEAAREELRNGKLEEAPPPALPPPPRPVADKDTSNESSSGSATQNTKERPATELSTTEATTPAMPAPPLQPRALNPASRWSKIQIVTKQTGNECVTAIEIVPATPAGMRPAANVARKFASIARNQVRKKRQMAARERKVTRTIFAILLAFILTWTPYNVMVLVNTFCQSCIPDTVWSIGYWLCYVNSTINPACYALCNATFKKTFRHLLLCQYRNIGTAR

Take `CC1Cc2ccccc2N1NC(=O)c1ccc(Cl)c(S(N)(=O)=O)c1` (stereo not given): the cell count in test [1] amounted to 657. Also, the inhibition in test [1] is -3.7% (inactive); in test [3], -59.9% (inactive); in test [5], 21.2% (inactive); in test [10], 18.3% (inactive); in test [11], -7.5% (inactive); in test [12], -10.9% (inactive). Besides, the inhibition of aggregation in [2] is 4.2% (inactive). The nuclei count was 112% in test [2] and 121% in test [3]. Also, the values for the z-score in [4] (setting [14]), in test [4] (setting [15]) and in test [4] (setting [16]) were 0.724, -0.336 and -0.652, respectively. In addition, the fluorescence slope in [6] is -0.544 (inactive). The NADPH fluorescence slope in test [7] is -5e-05 (inactive). In addition, the slope in test [8] was 0.0056 (inactive). Besides, in test [9], the outcome was inactive.

With `CCCCOc1ccccc1C(=O)NCCCC(=O)O`, the cell count in test [1] worked out at 531. The inhibition in [1] was -3.8% (inactive); in test [3], -66.7% (inactive); in test [5] it was -6.59% (inactive); in test [10], 20.4% (inactive); in test [11] it was 12.9% (inactive); in [12], 17.2% (inactive). In addition, in [2], the inhibition of aggregation is -44.1% (inactive). In addition, the nuclei count in test [2] amounted to 119%; in [3], 134%. The z-score in [4] (setting [14]) was -0.714; in test [4] (setting [15]), 1.18; in test [4] (setting [16]), 1.54. The values for the fluorescence slope in test [6] and in test [13] were -0.439 (inactive) and 0.00573 (inactive), respectively. The NADPH fluorescence slope in test [7] is -0.000111 (inactive). For the same compound, in test [9], the outcome was “active; weak signal in gallbladder and intestine”.

For `Cc1ccc(Cl)c(Nc2ccccc2C(=O)O)c1Cl`, the cell count in test [1] came out at 583. The inhibition was 1.3% (inactive) in [1]; -70.5% (inactive) in test [3]; -8.38% (inactive) in test [5]; 20.2% (inactive) and 61% (active) in test [10]; 16.4% (inactive) in test [11]; 40.3% (inactive) in test [12]. In addition, in test [2], the inhibition of aggregation was 12.3% (inactive). In addition, the nuclei count turned out to be 91.1% in test [2] and 95.9% in test [3]. Further, the z-score is -0.43 in [4] (setting [14]), -0.511 in [4] (setting [15]) and -0.695 in test [4] (setting [16]). Further, the fluorescence slope in [6] was -0.487 (inactive). In test [7], the NADPH fluorescence slope is -4.2e-05 (inactive). For the same compound, the slope in test [8] was 0.00556 (inactive). Further, the compound was called inactive in test [9].

Turning to `COc1ccc(C2/C(=C(/O)c3ccccc3)C(=O)C(=O)N2c2ncccn2)cc1OC` (stereo not given), the cell count in test [1] amounted to 460. Further, the inhibition is -0.7% (inactive) in test [1]; -7.4% (inactive) in [3]; 11.4% (inactive) in [5]; -1.92% (inactive) in [10]; 7.62% (inactive) in [11]; 3.83% (inactive) in [12]. Moreover, the inhibition of aggregation in test [2] was 2.3% (inactive). Further, the figures for the nuclei count in test [2] and in test [3] were 108% and 151%, respectively. In addition, the z-score was -0.394 in [4] (setting [14]), 1.14 in test [4] (setting [15]) and -0.858 in test [4] (setting [16]). Further, the fluorescence slope in test [6] is -0.338 (inactive). Besides, the NADPH fluorescence slope in test [7] is -3.2e-05 (inactive). Further, in [8], the slope is 0.00532 (inactive). The compound was called inactive in test [9].

`CCOC(=O)c1c(-c2cccs2)csc1NC(=O)CCCC(=O)O`: the cell count in test [1] was 550. The inhibition in [1] was -0.4% (inactive); in test [3], -22.1% (inactive); in [5], -5.81% (inactive); in [10], 16.8% (inactive); in test [11], 15.6% (inactive); in test [12], 21.7% (inactive). Also, the inhibition of aggregation in test [2] is -5% (inactive). Also, the nuclei count in [2] came to 110%; in test [3], 106%. The z-score in test [4] (setting [14]) is 0.00511; in test [4] (setting [15]), -0.304; in test [4] (setting [16]), -0.262. Also, the fluorescence slope in test [6] is -0.427 (inactive); in [13], 0.00466 (inactive). The NADPH fluorescence slope in test [7] is -5.3e-05 (inactive). The compound was called inactive in [9].

As for `CC1C/C=C/C=C/C=C/C=C/C(O[C@@H]2O[C@H](C)[C@@H](O)[C@H](N)[C@@H]2O)CC2OC(O)(CC(O)CC3OC3/C=C/C(=O)O1)CC(O)C2C(=O)O` (stereo not given in full), in test [1], the cell count amounted to 624. Also, the inhibition was -3.2% (inactive) in [1]; -59.4% (inactive) in [3]; 11.3% (inactive) in [5]; 1.43% (inactive) in test [10]; 7.33% (inactive) in [11]; 28.4% (inactive) in test [12]. Further, in [2], the inhibition of aggregation is 0.7% (inactive). Moreover, the nuclei count in [2] amounted to 111%; in test [3], 135%. The results for the z-score in test [4] (setting [14]), in [4] (setting [15]) and in [4] (setting [16]) were -0.528, -0.94 and -0.621, respectively. Moreover, the fluorescence slope in test [6] is -0.469 (inactive). Also, in [7], the NADPH fluorescence slope was -4.6e-05 (inactive). The slope in test [8] was 0.00542 (inactive). Further, the call in test [9] was inactive.

Regarding `O=C(O)Cc1ccc(-c2ccccc2)cc1`, the cell count in test [1] was 636. The inhibition in test [1] was -3% (inactive); in test [3], -30.6% (inactive); in test [5], 19% (inactive); in [10], -15% (inactive); in test [11] it was 8.68% (inactive); in [12], 34.8% (inactive). The inhibition of aggregation in test [2] was -7.3% (inactive). The nuclei count was 105% in test [2] and 123% in test [3]. Moreover, the z-score in test [4] (setting [14]) was 1.25; in test [4] (setting [15]), 0.515; in test [4] (setting [16]) it was -0.372. For the same compound, the fluorescence slope in test [6] was -0.444 (inactive). Moreover, in test [7], the NADPH fluorescence slope was -4.7e-05 (inactive). Besides, in [8], the slope is 0.00497 (inactive). The compound was classed as inactive in test [9].

As for `CN(C)CCOc1ccccc1Cc1ccccc1`, in [1], the cell count turned out to be 539. The inhibition in [1] is 5.9% (inactive); in test [3], -66.7% (inactive); in test [5] it was 10.2% (inactive); in [10] it was 147% (active); in [11] it was 17.7% (inactive); in test [12] it was 43% (inactive). The inhibition of aggregation in test [2] is -17.6% (inactive). In addition, the nuclei count was determined as 92.7% in test [2] and 118% in [3]. Further, the z-score is -0.59 in [4] (setting [14]), 1.74 in test [4] (setting [15]) and -0.949 in test [4] (setting [16]). In test [6], the fluorescence slope is -0.506 (inactive). For the same compound, in test [7], the NADPH fluorescence slope is 2.6e-05 (inactive). In addition, the slope in [8] is 0.00455 (inactive). The call in test [9] was inactive.

In the case of `CC(Cc1ccc(O)c(O)c1)C(C)Cc1ccc(O)c(O)c1` (stereo not given), the cell count in test [1] was 641. The inhibition was 12.1% (inactive) in test [1]; -62.1% (inactive) in test [3]; 16.8% (inactive) in test [5]; -9.23% (inactive) in [10]; 3.4% (inactive) in test [11]; -2.88% (inactive) in [12]. The inhibition of aggregation in [2] was -17.2% (inactive). Besides, the nuclei count came out at 100% in test [2] and 127% in test [3]. The z-score in test [4] (setting [14]) is 0.848; in test [4] (setting [15]), 0.39; in [4] (setting [16]), -0.226. In addition, the fluorescence slope in test [6] is -0.504 (inactive). Besides, the NADPH fluorescence slope in [7] is -8.3e-05 (inactive). In test [8], the slope was 0.00569 (inactive). Also, in test [9], the compound was called inactive.

With `CN=c1sc2ccccc2n1CC(O)COCc1ccco1` (stereo not given), the cell count in [1] came out at 575. Further, the inhibition in [1] is 0.4% (inactive); in test [3] it was -71.1% (inactive); in test [5], 1.04% (inactive); in test [10] it was 7.79% (inactive); in test [11] it was 12.5% (inactive); in test [12], 29.1% (inactive). Further, in [2], the inhibition of aggregation is 6.5% (inactive). In addition, the nuclei count in test [2] was determined as 98.5%; in test [3] it was 138%. Also, the z-score in test [4] (setting [14]) was found to be 0.277; in test [4] (setting [15]) it was 0.426; in test [4] (setting [16]), 0.235. In addition, the fluorescence slope in [6] was -0.302 (inactive). Also, the NADPH fluorescence slope in test [7] was -1.1e-05 (inactive). Besides, in test [8], the slope was 0.00567 (inactive). The result in test [9] was inactive.

As a reminder, the inhibition is the drop in the measured response relative to a control, in per cent.
